Source: PubChem BioAssay (EPA / NIEHS)
Activity calls are given as the source filed them. The calls were made as follows: active = hit-call score of the fitted dose curve at least 0.9, where 1 is the maximum; inactive = score below 0.9.

Experiments:
Conditions in all cases: mRNA level, 48 h; actives raise or lower the signal
[1] = read-out: Fatty Acid-Binding Protein 1 (FABP1), FABP1 (gene 2168); test: LTEA_HepaRG_FABP1: Life Technologies and Expression Analysis (LTEA) Assay for Fatty Acid-Binding Protein 1 (FABP1) using HepaRG (AID 2283494)
Outline: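 Differentiated human HepaRG cells were exposed in duplicate for 48 h in serum-free induction medium to 8-point half-log concentration series topping at 100 uM in 0.5% DMSO. FABP1 mRNA measured by TaqMan qRT-PCR, normalized to ACTB/GAPDH/POLR2A; bidirectional fit versus DMSO.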

[2] = read-out: Cytochrome P450 4A22 (Homo sapiens) (UniProt Q5TCH4); test: LTEA_HepaRG_CYP4A22: Life Technologies and Expression Analysis (LTEA) Assay for Cytochrome P450 4A22 (CYP4A22) using HepaRG (AID 2283495)
Outline: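 Differentiated HepaRG cells in serum-free induction medium exposed 48 h in duplicate to eight half-log concentrations up to 100 uM in 0.5% DMSO. CYP4A22 mRNA quantified by TaqMan qRT-PCR, normalized to ACTB, GAPDH and POLR2A; bidirectional fit versus DMSO.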

[3] = read-out: Cytochrome P450 7A1 (Homo sapiens) (UniProt P22680); test: LTEA_HepaRG_CYP7A1: Life Technologies and Expression Analysis (LTEA) Assay for Cytochrome P450 7A1 (CYP7A1) using HepaRG (AID 2283496)
Outline: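 Gene expression endpoint in human HepaRG liver cells treated for 48 h with test chemicals (up to 100 uM, 0.5% DMSO). Values come from bidirectional concentration-response fitting versus DMSO.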

[4] = read-out: Glutathione S-Transferase (GSTA2), GSTA2 (gene 2939); test: LTEA_HepaRG_GSTA2: Life Technologies and Expression Analysis (LTEA) Assay for Glutathione S-Transferase (GSTA2) using HepaRG (AID 2283497)
Outline: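 Human HepaRG cells, plated 48 h, then exposed in serum-free induction medium for 48 h to eight half-log concentrations up to 100 uM in 0.5% DMSO, duplicate. GSTA2 mRNA by qRT-PCR, normalized to ACTB/GAPDH/POLR2A; bidirectional fit versus DMSO.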

[5] = read-out: Glutamate-cysteine ligase catalytic (GCLC), GCLC (gene 2729); test: LTEA_HepaRG_GCLC: Life Technologies and Expression Analysis (LTEA) Assay for Glutamate-cysteine ligase catalytic (GCLC) using HepaRG (AID 2283498)
Outline: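 Differentiated human HepaRG cells, plated 48 h then switched to serum-free induction medium, were exposed in duplicate for 48 h to 8 half-log concentrations topping at 100 uM in 0.5% DMSO. GCLC mRNA was quantified by qRT-PCR against ACTB, GAPDH and POLR2A.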

[6] = read-out: growth arrest and DNA damage 45 (GADD45G), GADD45G (gene 10912); test: LTEA_HepaRG_GADD45G: Life Technologies and Expression Analysis (LTEA) Assay for growth arrest and DNA damage 45 (GADD45G) using HepaRG (AID 2283499)
Outline: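 Differentiated human HepaRG cells, 48 h post-plating, exposed 48 h in serum-free induction medium to 8 half-log concentrations (top 100 uM, 0.5% DMSO) in duplicate. GADD45G mRNA measured by Fluidigm TaqMan qRT-PCR, normalized to ACTB, GAPDH, POLR2A; bidirectional fit versus DMSO.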

[7] = read-out: Glutathione S-transferase M3 (GSTM3), GSTM3 (gene 2947); test: LTEA_HepaRG_GSTM3: Life Technologies and Expression Analysis (LTEA) Assay for Glutathione S-transferase M3 (GSTM3) using HepaRG (AID 2283501)
Outline: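 Differentiated human HepaRG cells were exposed in duplicate for 48 h in serum-free induction medium, 8 points from 100 uM top in half-log steps, 0.5% DMSO. GSTM3 mRNA was measured by TaqMan qRT-PCR, normalized to ACTB, GAPDH and POLR2A; bidirectional fit versus DMSO.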

[8] = read-out: Heat shock 70 kDa protein 1 (HSPA1A), gene 3303; test: LTEA_HepaRG_HSPA1A: Life Technologies and Expression Analysis (LTEA) Assay for Heat shock 70 kDa protein 1 (HSPA1A) using HepaRG (AID 2283502)
Outline: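 HSPA1A induction in human HepaRG liver cells is measured after 48 h of chemical treatment (100 uM maximum, 0.5% DMSO vehicle). Expression comes from qRT-PCR normalized to endogenous controls.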

[9] = read-out: Hypoxia-inducible factor 1-alpha (Homo sapiens) (UniProt Q16665); test: LTEA_HepaRG_HIF1A: Life Technologies and Expression Analysis (LTEA) Assay for Hypoxia-inducible factor 1 (HIF1A) Trancription factor using HepaRG (AID 2283503)
Outline: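 HepaRG, 48 h exposure, 8-pt half-log series from 100 uM, 0.5% DMSO vehicle, duplicates. Readout: HIF1A transcript by qRT-PCR (Fluidigm array), housekeeping-normalised. Bidirectional curve fit vs DMSO baseline.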

[10] = read-out: 3-Hydroxy-3-Methylglutaryl-CoA Synthase 2 (HMGCS2), HMGCS2 (gene 3158); test: LTEA_HepaRG_HMGCS2: Life Technologies and Expression Analysis (LTEA) Assay for 3-Hydroxy-3-Methylglutaryl-CoA Synthase 2 (HMGCS2) using HepaRG (AID 2283504)
Outline: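 Human HepaRG cells in serum-free induction medium were exposed in duplicate for 48 h to 8-point half-log series from 100 uM top in 0.5% DMSO. HMGCS2 mRNA measured by TaqMan qRT-PCR, normalised to ACTB, GAPDH, POLR2A; bidirectional fit versus DMSO.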

HGF (gene 3082) = test: LTEA_HepaRG_HGF: Life Technologies and Expression Analysis (LTEA) Assay for Hepatocyte Growth Facto (HGF) using HepaRG (AID 2283505)
Outline: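 Differentiated HepaRG cells in serum-free induction medium exposed 48 h in duplicate, 8 half-log concentrations from 100 uM in 0.5% DMSO. HGF mRNA by qRT-PCR, normalised to ACTB, GAPDH, POLR2A; bidirectional fitting.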

[11] = read-out: Insulin Like Growth Factor 1 (IGF1), IGF1 (gene 3479); test: LTEA_HepaRG_IGF1: Life Technologies and Expression Analysis (LTEA) Assay for Insulin Like Growth Factor 1 (IGF1) using HepaRG (AID 2283506)
Outline: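 Using human HepaRG liver cells, IGF1 transcript induction or suppression is measured 48 h after dosing across eight concentrations capped at 100 uM. Values derive from bidirectional concentration-response fitting with DMSO as baseline.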

[12] = read-out: Insulin-like growth factor-binding protein 1 (IGFBP1), IGFBP1 (gene 3484); test: LTEA_HepaRG_IGFBP1: Life Technologies and Expression Analysis (LTEA) Assay for Insulin-like growth factor-binding protein 1 (IGFBP1) using HepaRG (AID 2283508)
Outline: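 HepaRG cells, plated 48 h then switched to serum-free induction medium, exposed in duplicate for 48 h to 8-point half-log series from 100 uM in 0.5% DMSO. mRNA measured by qRT-PCR, normalized to ACTB/GAPDH/POLR2A; bidirectional fit versus DMSO.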

[13] = read-out: Interleukin 6 (IL6), IL6 (gene 3569); test: LTEA_HepaRG_IL6: Life Technologies and Expression Analysis (LTEA) Assay for Interleukin 6 (IL6) using HepaRG (AID 2283509)
Outline: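 Differentiated human HepaRG cells, plated 48 h then switched to serum-free induction medium, were exposed in duplicate for 48 h to eight half-log concentrations up to 100 uM in 0.5% DMSO. IL6 mRNA measured by qRT-PCR, normalized to ACTB/GAPDH/POLR2A.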

[14] = read-out: Interleukin 6 Receptor (IL6R), IL6R (gene 3570); test: LTEA_HepaRG_IL6R: Life Technologies and Expression Analysis (LTEA) Assay for Interleukin 6 Receptor (IL6R) using HepaRG (AID 2283510);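 as to AC50: TaqMan qRT-PCR signal normalized to ACTB GAPDH and POLR2A housekeeping genes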
Outline: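 Concentration-response in human liver HepaRG cells: eight concentrations from 100 uM downward by half-logs, 48 h exposure, 0.5% DMSO vehicle. IL6R mRNA change measured by qRT-PCR and fitted in both directions relative to vehicle.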

[15] = read-out: Potassium channel subfamily K member 1 (KCNK1), KCNK1 (gene 3775); test: LTEA_HepaRG_KCNK1: Life Technologies and Expression Analysis (LTEA) Assay for Potassium channel subfamily K member 1 (KCNK1) using HepaRG (AID 2283511)
Outline: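 Differentiated human HepaRG cells in serum-free induction medium were exposed in duplicate for 48 h to 8 half-log concentrations up to 100 uM in 0.5% DMSO. KCNK1 mRNA was measured by TaqMan qRT-PCR, normalized to ACTB, GAPDH and POLR2A, and fitted bidirectionally versus DMSO.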

[16] = read-out: Keratin 19 (KRT19), KRT19 (gene 3880); test: LTEA_HepaRG_KRT19: Life Technologies and Expression Analysis (LTEA) Assay for Keratin 19 (KRT19) using HepaRG (AID 2283512)
Outline: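 Differentiated HepaRG cells in serum-free induction medium, exposed 48 h in duplicate to 8 half-log concentrations up to 100 uM in 0.5% DMSO. KRT19 mRNA by qRT-PCR, normalized to ACTB, GAPDH, POLR2A; bidirectional fit vs DMSO.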

[17] = read-out: Glutamate-cysteine ligase regulatory (GCLM), GCLM (gene 2730); test: LTEA_HepaRG_GCLM: Life Technologies and Expression Analysis (LTEA) Assay for Glutamate-cysteine ligase regulatory (GCLM) using HepaRG (AID 2283500)
Outline: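 Human liver HepaRG cultures receive test chemicals for 48 hours at up to 100 uM in 0.5% DMSO. GCLM expression is measured by qRT-PCR and analysed for increases or decreases against vehicle.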

[18] = read-out: Intercellular Adhesion Molecule 1 (ICAM1), ICAM1 (gene 3383); test: LTEA_HepaRG_ICAM1: Life Technologies and Expression Analysis (LTEA) Assay for Intercellular Adhesion Molecule 1 (ICAM1) using HepaRG (AID 2283507)
Outline: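 Differentiated human HepaRG cells in serum-free induction medium exposed 48 h in duplicate to 8 half-log concentrations (top 100 uM, 0.5% DMSO). ICAM1 mRNA quantified by TaqMan qRT-PCR, normalized to ACTB, GAPDH and POLR2A; bidirectional fitting versus DMSO.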

Measured: AC50

Sequence of Hypoxia-inducible factor 1-alpha (Homo sapiens) (Q16665 whole entry, looked up): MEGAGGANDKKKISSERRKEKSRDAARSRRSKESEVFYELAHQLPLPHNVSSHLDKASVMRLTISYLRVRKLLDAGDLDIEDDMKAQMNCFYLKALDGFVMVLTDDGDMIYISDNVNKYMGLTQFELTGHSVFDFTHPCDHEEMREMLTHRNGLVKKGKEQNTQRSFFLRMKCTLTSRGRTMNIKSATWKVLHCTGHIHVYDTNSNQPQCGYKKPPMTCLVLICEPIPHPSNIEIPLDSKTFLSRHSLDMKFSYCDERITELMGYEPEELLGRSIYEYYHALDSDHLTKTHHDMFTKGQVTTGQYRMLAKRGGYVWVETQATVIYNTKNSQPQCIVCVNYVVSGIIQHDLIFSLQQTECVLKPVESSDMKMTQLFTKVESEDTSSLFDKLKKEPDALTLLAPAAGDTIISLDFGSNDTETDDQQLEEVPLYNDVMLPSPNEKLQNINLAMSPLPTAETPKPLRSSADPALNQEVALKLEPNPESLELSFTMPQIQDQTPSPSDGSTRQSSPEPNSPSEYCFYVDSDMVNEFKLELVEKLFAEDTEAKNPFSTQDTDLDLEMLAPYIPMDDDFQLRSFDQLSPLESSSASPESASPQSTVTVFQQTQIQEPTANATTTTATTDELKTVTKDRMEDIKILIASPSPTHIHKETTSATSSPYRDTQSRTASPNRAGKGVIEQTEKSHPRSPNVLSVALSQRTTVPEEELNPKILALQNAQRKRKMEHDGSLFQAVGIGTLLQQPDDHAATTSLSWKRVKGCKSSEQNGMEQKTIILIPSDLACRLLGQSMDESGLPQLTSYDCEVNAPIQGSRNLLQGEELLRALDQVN

COc1ccc(C(=O)Nc2nc3ccccc3c(NCc3ccccc3)c2C#N)cc1
active: [1] 18 µM | [2] 27.1 µM | [3] 17.8 µM | [4] 20.5 µM | [6] 14.3 µM | [11] 13.4 µM | [12] 17.9 µM | [14] 4.44 µM | [16] 12.9 µM
inactive: [5] | [7] | [8] | [9] | [10] | HGF (gene 3082) | [13] | [15]

C/C=C/c1ccc(OC)cc1
not listed: [3] | [17] | [18]
inactive: all other assays above

COC(=O)CCC(=O)OC
not listed: [3]
inactive: all other assays above

O=[Si]=O
not listed: [2] | [3]
inactive: all other assays above
